# From PubChem BioAssay (NCATS)
# Results filed as inconclusive are left out. Where a call stands in place of a potency, no number is given. Active and inactive are the calls of the source. The call rests on the fitted dose curve; in most records, active means well fitted inhibition curve with a large enough effect; inconclusive means small, poorly fitted or top-dose-only effect; inactive means flat fitted curve, though single readings scatter.
# Legend:
# Assay in all cases: qHTS profiling for inhibitors of Plasmodium falciparum proliferation (AID 504749); further: nearly all actives have a fitted effect of over 60% in size
# Conditions in all cases: P. falciparum in erythrocytes, SYBR Green DNA, 72 h; series mostly up to 28.7 µM
# CP201 = test system: CP201
# Summary of the method: (§1)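 Fluorescence of SYBR Green-bound parasite DNA, read at 485/535 nm, served as the growth measure. Infected erythrocytes were cultured with compound 72 h; artemisinin (0.29 uM) and DMSO wells defined the normalization range.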
# CP203 = test system: CP203
# Summary of the method: as §1
# CP211 = test system: CP211
# Summary of the method: as §1
# CP215 = test system: CP215
# Summary of the method: as §1
# CP217 = test system: CP217
# Summary of the method: as §1
# CP237 = test system: CP237
# Summary of the method: as §1
# CP238 = test system: CP238
# Summary of the method: as §1
# CP247 = test system: CP247
# Summary of the method: as §1
# CP250 = test system: CP250
# Summary of the method: as §1
# CP252 = test system: CP252
# Summary of the method: as §1
# Potency means the concentration at half of the fitted maximal effect.
Structure (SMILES),Potency (CP201),Potency (CP203),Potency (CP211),Potency (CP215),Potency (CP217),Potency (CP237),Potency (CP238),Potency (CP247),Potency (CP250),Potency (CP252)
Cc1ccc(O)c2ncccc12,inactive,inactive,inactive,inactive,inactive,inactive,inactive,inactive,inactive,inactive
CC(=O)Nc1c(I)cc(I)c(C(=O)O)c1I,inactive,inactive,inactive,inactive,inactive,inactive,inactive,inactive,inactive,inactive
C1CCc2nnnn2CC1,inactive,inactive,inactive,inactive,inactive,inactive,inactive,inactive,inactive,inactive
CC(=O)N(O)CCCCCNC(=O)CCC(=O)N(O)CCCCCNC(=O)CCC(=O)N(O)CCCCCN,inactive,inactive,inactive,inactive,inactive,inactive,inactive,inactive,inactive,inactive
C=CCc1ccc(O)c(OC)c1,inactive,inactive,inactive,inactive,inactive,inactive,inactive,inactive,inactive,inactive
Cc1cc(O)c(C(C)C)cc1Cl,inactive,inactive,inactive,inactive,inactive,inactive,inactive,inactive,inactive,inactive
CC(C)COC(=O)OCN1C(=O)CN(CCN2CC(=O)N(COC(=O)OCC(C)C)C(=O)C2)CC1=O,inactive,inactive,inactive,inactive,inactive,inactive,inactive,inactive,inactive,inactive
Nc1ccc(/C=C/c2ccc(N)cc2S(=O)(=O)O)c(S(=O)(=O)O)c1,inactive,inactive,inactive,inactive,inactive,inactive,inactive,inactive,inactive,inactive
CC(C)(Oc1ccc(Cl)cc1)C(=O)O,inactive,inactive,inactive,inactive,inactive,inactive,inactive,inactive,inactive,inactive
O=C(CCN1CCC(c2ccccc2)C1)c1ccc2c(c1)OCCO2 (stereo not drawn),inactive,inactive,inactive,inactive,inactive,inactive,inactive,inactive,inactive,inactive
C#C[C@]1(OC(C)=O)CC[C@H]2[C@@H]3CCC4=C[C@@H](OC(C)=O)CC[C@@H]4[C@H]3CC[C@@]21C,inactive,inactive,inactive,inactive,inactive,inactive,inactive,inactive,inactive,inactive
O=c1ccc2ccccc2o1,inactive,inactive,inactive,inactive,inactive,inactive,inactive,inactive,inactive,inactive
N[C@@H](Cc1cnc[nH]1)C(=O)O,inactive,inactive,inactive,inactive,inactive,inactive,inactive,inactive,inactive,inactive
O=C(O)CCCCC(=O)O,inactive,inactive,inactive,inactive,inactive,inactive,inactive,inactive,inactive,inactive
C[C@H]1[C@H](NC(=O)/C(=N/OC(C)(C)C(=O)O)c2csc(N)n2)C(=O)N1S(=O)(=O)O (stereo in doubt),inactive,inactive,inactive,inactive,inactive,inactive,inactive,inactive,inactive,inactive
Nc1cc(Cl)c(NC2=NCCN2)c(Cl)c1,inactive,inactive,inactive,inactive,inactive,inactive,inactive,inactive,inactive,inactive
Cc1c(C)n(CCN(C)C)c2ccc(C(=O)OCCN(C)C)cc12,inactive,inactive,inactive,inactive,inactive,11.2 µM (active),inactive,inactive,inactive,inactive
CCCCCCC[N+](CC)(CC)CCCCc1ccc(Cl)cc1,2.56 µM (active),1.81 µM (active),1.44 µM (active),2.03 µM (active),2.82 µM (active),2.82 µM (active),2.51 µM (active),2.51 µM (active),3.16 µM (active),2.51 µM (active)
C[C@]12CCC(=O)C=C1CC[C@H]1[C@@H]3CC[C@](O)(C(=O)CO)[C@@]3(C)C[C@H](O)[C@@]12F,inactive,inactive,inactive,inactive,inactive,inactive,inactive,inactive,inactive,inactive
O=C(Nc1ccc(Cl)c(Cl)c1)C1CC1,inactive,inactive,inactive,inactive,inactive,inactive,inactive,inactive,inactive,inactive
O=C1CCC(c2ccc(-n3ccnc3)cc2)=NN1,inactive,inactive,inactive,inactive,inactive,inactive,inactive,inactive,inactive,inactive
CN(C)/N=N/c1nc[nH]c1C(N)=O,inactive,inactive,inactive,inactive,inactive,inactive,inactive,inactive,inactive,inactive
OCc1ccccc1O,inactive,inactive,inactive,inactive,inactive,inactive,inactive,inactive,inactive,inactive

Structure (SMILES),Potency (CP201),Potency (CP203),Potency (CP211),Potency (CP215),Potency (CP217),Potency (CP237),Potency (CP238),Potency (CP247),Potency (CP250),Potency (CP252)
CCCCCCCCCCCCCCCC[N+](C)(C)CCN(Cc1ccc(OC)cc1)c1ncccn1,inactive,inactive,inactive,inactive,–,–,–,–,–,inactive
C[N+]1(CCCCC[N+]2(C)CCCC2)CCCC1,inactive,–,inactive,inactive,inactive,inactive,inactive,inactive,inactive,inactive
COc1cc2c(cc1OC)C(=O)C(CC1CCN(Cc3ccccc3)CC1)C2 (stereo not drawn),inactive,inactive,inactive,inactive,–,inactive,–,inactive,–,inactive
CCOc1ccc2nc3cc(N)ccc3c(N)c2c1,12 µM (active),16.9 µM (active),–,9.53 µM (active),7.08 µM (active),4.47 µM (active),5.01 µM (active),10 µM (active),8.91 µM (active),7.08 µM (active)
NC(=NCCCCCCN=C(N)/N=C(\N)Nc1ccc(Cl)cc1)/N=C(\N)Nc1ccc(Cl)cc1,3.79 µM (active),–,1.51 µM (active),1.9 µM (active),2 µM (active),0.891 µM (active),2.24 µM (active),2.24 µM (active),2.24 µM (active),2 µM (active)
CCN(CC)C(=O)/C(C#N)=C/c1cc(O)c(O)c([N+](=O)[O-])c1,inactive,inactive,inactive,inactive,–,–,inactive,–,inactive,inactive
Nc1ccc(C(=O)O)cc1,inactive,inactive,inactive,inactive,inactive,inactive,inactive,inactive,inactive,inactive
CC(=O)OCC(=O)NCCCOc1cccc(CN2CCCCC2)c1,inactive,inactive,–,inactive,inactive,inactive,inactive,inactive,inactive,inactive
CCOC(=O)COc1ccc2c(C)c(CCN(CC)CC)c(=O)oc2c1Cl,inactive,inactive,inactive,inactive,inactive,inactive,–,inactive,inactive,–
C[C@@H]1C(=O)NC2=Nc3cccc(Cl)c3CN21,inactive,–,inactive,inactive,inactive,inactive,inactive,inactive,inactive,inactive
O=C(CCCN1CCC(O)(c2ccc(Br)cc2)CC1)c1ccc(F)cc1,inactive,–,inactive,–,–,–,–,–,–,–
CCCCN1CCCC1C(=O)Nc1c(C)cc(C)cc1C (stereo not drawn),inactive,inactive,inactive,inactive,inactive,–,inactive,inactive,inactive,inactive
COc1ccc(CN2CCN(C(c3ccc(F)cc3)c3ccc(F)cc3)CC2)c(OC)c1OC,15.1 µM (active),13.5 µM (active),16.9 µM (active),–,11.2 µM (active),8.91 µM (active),–,10 µM (active),8.91 µM (active),10 µM (active)
NCCC(O)(P(=O)(O)O)P(=O)(O)O,inactive,–,inactive,inactive,inactive,inactive,inactive,inactive,inactive,inactive
C[C@H](O)C(=O)Nc1c(I)c(C(=O)NC(CO)CO)c(I)c(C(=O)NC(CO)CO)c1I,inactive,–,inactive,inactive,inactive,inactive,inactive,inactive,inactive,inactive
Oc1ccc(Cl)c2cccnc12,inactive,inactive,inactive,inactive,inactive,–,inactive,inactive,inactive,inactive
Oc1c(I)cc(Cl)c2cccnc12,inactive,inactive,inactive,–,8.91 µM (active),inactive,11.2 µM (active),12.6 µM (active),5.01 µM (active),11.2 µM (active)
O=C(Nc1ccc(Oc2ccc(Cl)cc2)c(Cl)c1)c1cc(I)cc(I)c1O,inactive,inactive,inactive,–,0.158 µM (active),–,inactive,–,–,–
Cc1ccnc(NS(=O)(=O)c2ccc(N)cc2)n1,inactive,inactive,inactive,–,inactive,inactive,inactive,inactive,inactive,inactive
NCCc1ccn[nH]1,inactive,–,inactive,inactive,inactive,inactive,inactive,inactive,inactive,inactive
Cc1cccn2c(=O)c(-c3nnn[nH]3)cnc12,inactive,–,inactive,inactive,inactive,inactive,inactive,inactive,inactive,inactive
C[C@H]1C[C@H]2[C@@H]3CCC4=CC(=O)C=C[C@]4(C)[C@@]3(Cl)[C@@H](O)C[C@]2(C)[C@@]1(O)C(=O)CO,inactive,–,inactive,inactive,inactive,inactive,inactive,inactive,inactive,inactive
